# In the library only some 3.7% were active in any assay of this set; here they are far more common.
# RGS4 inhibitor: Inhibitors of Regulator of G Protein Signaling (RGS) 4: qHTS; Transcreener GDP fluorescence polarization, RGS4-accelerated GTP hydrolysis; Potency, µM (titrated, usually from 114 µM), inactives show top-dose activity change, negative = inhibition, actives largely listed as inhibitors; 390,000 compounds, 0.039% hits; further: potency means the concentration at half of the fitted maximal effect; on the % scale 0 is the no-effect control and ±100 the full control effect; nearly all actives have a fitted effect of over 75% in size
# Target sequence (P49798 whole entry, looked up): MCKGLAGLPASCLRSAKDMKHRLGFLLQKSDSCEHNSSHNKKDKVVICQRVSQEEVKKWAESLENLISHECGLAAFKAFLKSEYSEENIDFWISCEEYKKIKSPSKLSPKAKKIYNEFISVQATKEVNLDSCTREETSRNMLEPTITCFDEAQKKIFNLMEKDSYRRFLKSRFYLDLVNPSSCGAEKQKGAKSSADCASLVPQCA
#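 MLSMR compounds (23 nl, pin-transferred) preincubated 10 min at room temperature with a 500nM (2x) first reagent, then RGS4 at 900nM (2x) plus Transcreener GDP mix added; fluorescence polarization (620/688 nm) read before and after 90 min at 30 °C.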
# DRD3 antagonist: qHTS of D3 Dopamine Receptor Antagonist: qHTS | D(3) dopamine receptor (Homo sapiens), P35462 | D3R cells, DiscoveRx beta-arrestin luminescence, antagonist mode; active compounds read low | max response, negative = inhibition, % | 360,000 compounds, 2.5% hits; in the data active means max response below about -50%; inconclusive means no clear call, values can overlap the other calls; further: on the % scale 0 is the no-effect control and ±100 the full control effect
# Target sequence (P35462 whole entry, looked up): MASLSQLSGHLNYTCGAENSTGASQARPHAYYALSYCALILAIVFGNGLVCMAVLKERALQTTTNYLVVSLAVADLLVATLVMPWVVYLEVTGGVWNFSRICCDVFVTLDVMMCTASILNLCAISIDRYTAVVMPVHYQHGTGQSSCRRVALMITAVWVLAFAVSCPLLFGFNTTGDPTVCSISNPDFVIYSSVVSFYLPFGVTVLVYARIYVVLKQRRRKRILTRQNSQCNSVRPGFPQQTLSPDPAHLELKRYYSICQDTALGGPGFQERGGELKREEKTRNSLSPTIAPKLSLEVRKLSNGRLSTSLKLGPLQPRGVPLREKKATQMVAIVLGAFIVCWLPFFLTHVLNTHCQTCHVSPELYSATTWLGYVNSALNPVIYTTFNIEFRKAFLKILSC
#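 Cells plated overnight at 1500 cells/well, then exposed to library compounds with dopamine controls for 90 minutes at 37 degrees C. DiscoveRx reagent added for 30–60 minutes at room temperature; luminescence read, quantitative HTS format.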
# B2AR arrestin: qHTS assay of beta-arrestin-biased ligands of beta2-adrenergic receptor | Beta-2 adrenergic receptor (Homo sapiens), P07550 | AID 492947, 2010 | Potency, µM (top dose mostly 46.1 µM), for inactives: at the top dose activation, actives largely listed as activators | 330,000 compounds, 0.02% hits | beta-arrestin recruitment to beta2AR, cell-based reporter;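 further: potency means the concentration at half of the fitted maximal effect; 0% = DMSO controls and full agonism = EC100 isoproterenol or metaproterenol; nearly all actives have a fitted effect of over 65% in size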
# BRCA1 expr up: qHTS Assay to Identify Small Molecule Activators of BRCA1 Expression. MCF7-BRCA1-FFLuc reporter, luminescence, 48 h; response scale: scaled: vehicle 0%, 10 µM genistein 100%. Potency, µM (doses to about 46.1 µM), inactives show at the highest dose activation, actives largely listed as activators. 380,000 compounds, 1.1% hits. AID 624202, 2012; further: potency means the concentration at half of the fitted maximal effect; nearly all actives have a fitted effect of over 80% in size
#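 Luminescence from a BRCA1-driven firefly luciferase in MCF7 cells was the read-out, taken 15 min after substrate addition following 48 h compound exposure at 37 °C. Data were normalized to a 10 microM genistein control and DMSO vehicle.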
# PTHR1 agonist: qHTS for PTHR1 Agonists: Primary Screen; Parathyroid hormone/parathyroid hormone-related peptide receptor (Homo sapiens), Q03431; HEK293 GP2 PTHR1 cells, GloSensor cAMP luminescence, 1 h; Potency, µM (doses to about 115 µM), inactives show top-dose activation, usual class: activators; 410,000 compounds, 0.075% hits; AID 743266, 2014; further: potency means the concentration at half of the fitted maximal effect; nearly all actives have a fitted effect of over 55% in size
#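 HEK-293-derived GP2 cells expressing PTHR1 and a GloSensor cAMP reporter, 3,000/well, plated overnight, given luciferin plus IBMX (each 0.5 mM as added) for 1 h at 37 °C, then compound for 1 h at 37 °C. Luminescence was read after 15 min at room temperature.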
# DRD3 agonist: qHTS of D3 Dopamine Receptor Agonist: qHTS; D(3) dopamine receptor (Homo sapiens), P35462; D3R DiscoveRx beta-arrestin cells, luminescence, 90 min; max activation, %; 410,000 compounds, 0.58% hits; AID 652048, 2013; in the data active means max activation above about 30%; further: 0% is about no effect
#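 Agonist mode: compounds and dopamine controls were applied to plated cells for 90 min at 37 degrees C after an overnight attachment at 1500 cells/well. Luminescent read-out followed 30 - 60 minutes at room temperature with DiscoveRx detection reagent.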
# Active calls of the source: *; i = inactive; ? = inconclusive; . = not tested or not shown; [ ] = another dose, or the depositor's remark. Unless noted, the call rests on the fitted dose curve; in most records, active means well fitted curve in the direction sought with a large enough effect; inconclusive means small, poorly fitted or top-dose-only effect, or another doubt; inactive means no such curve, though single readings can be large; an effect the other way counts as inactive or inconclusive.
SMILES,RGS4 inhibitor,DRD3 antagonist,B2AR arrestin,BRCA1 expr up,PTHR1 agonist,DRD3 agonist
CN1CCN(C(=O)c2cc3c(c(-c4cccc(Br)c4)n2)[C@H](CCO)N(S(=O)C(C)(C)C)C3)CC1 (stereo not given in full),.,-50*,.,18%,25%,-14
Nc1c(C(=O)NCc2ccco2)c2nc3ccccc3nc2n1CCc1ccccc1,-4%,44,-1%,-51%,-16%,6
CCN(C(=O)c1ccc(NC(=O)Cc2ccccc2)cc1)c1ccccc1,14%,-4,1%,-2%,-3%,-2
O=[N+]([O-])c1ccc(N/N=C/c2cccc(O)c2O)cc1,-52%[56.9 µM],-50*,3%,?,-17%,1
CCN1CCN(C(=O)c2ccc3c(c2)N(Cc2cccc(Cl)c2)C(=O)c2ccccc2S3=O)CC1 (stereo not given),-8%,.,.,.,i,-23
CCNC(=O)C1CCCN(Cc2ccc(OCc3ccccc3)cc2)CC1 (stereo not given),.,?,.,54%,-10%,-16
C#CCCCCCCC#CCN(C)C,5%,-58*,3%,37%,i,-15
Cc1cccnc1NC(=S)NC(=O)c1oc2ccccc2c1C,-21%,-11,0%,2.8µM*,-30%,-9
CC1=C(C)/C(=N\OS(=O)(=O)c2ccc(C)cc2)C=CC1=O,?,-104*,?,-84%,-51%,-3
COCCn1c(C)cc(O)c(C(c2ccccc2Cl)N2CCN(c3ccccc3)CC2)c1=O (stereo not given),2%,.,.,.,12%,-20
CC(C)C[C@@H](N)C(=O)O,38µM*,.,.,.,.,-9
COc1ccc2cc(C(=O)C3CCCN(Cc4cnc(N5CCOCC5)s4)C3)ccc2c1 (stereo not given),-7%,3,0%,-74%,-39%,-16
COc1ccc(-c2nnc(SCc3ccccc3F)o2)cc1,-22%,-11,0%,?,-19%,6
CNc1sc(C(=O)c2ccccc2F)c(N)c1-c1nc2ccccc2s1,-27%,-53*,13%,3%[1.84 µM],-20%,-7
Cc1cccnc1NCc1ccc(O)c2ncccc12,-4%[11.4 µM],-51*,?,-86%,i,-19
CCOC(=O)C1Cc2c([nH]c3ccccc23)CN1 (stereo not given),-4%[11.4 µM],-7,0%,7%,i,-4
Cc1cccc(Nc2nnc(SCC(=O)NC(=O)CN3CCCC3=O)s2)c1,-32%,10,0%,-2%,-28%,-14
Cc1ccc(NC2=C/C(=N/S(=O)(=O)c3cccs3)c3ccccc3C2=O)cc1,-24%,-72*,0%,-103%,-5%,-12
O=C(NCc1ccccc1)c1nnc(Cc2cccc(F)c2)o1,10%,.,.,.,i,2
CCc1c(C)c2cc3c(c(C)c2oc1=O)OCN(CCc1ccccc1F)C3,-31%,.,.,.,i,-35
COc1ccc(C(=O)NCCSCc2ccc(Cl)cc2)cc1OC,24%,9,0%,5%,-10%,7
Cc1ccc(-c2nn(C)c(=O)c3ccccc23)cc1S(=O)(=O)NCCN1CCOCC1,-6%,-53*,0%,-33%,-7%[57.5 µM],-5
COC(=O)[C@]12CCCCC=C1N(Cc1ccc3c(c1)OCO3)C(=O)[C@H](CC(=O)NCCC(C)C)C2,.,30,.,.,-58%,9
CCO[C@H]1OC(C(=O)O)=C[C@@H](c2cn(C(C)=O)c3ccccc23)[C@@H]1CCCO,1%,-5,.,11%,i,7
CC1(C(=O)NS(=O)(=O)c2cccc(Cl)c2)CCN1C(=O)CC1CCCCC1 (stereo not given),.,0,.,19%,-8%,-11
SMILES,RGS4 inhibitor,DRD3 antagonist,B2AR arrestin,BRCA1 expr up,PTHR1 agonist,DRD3 agonist
COc1ccc(C(C)(O)c2nc(/C=C/c3ccccc3)cs2)cc1 (stereo not given),.,-78*,.,-2%,-8%,-12
CC(=O)c1cccc(OCc2cc(C(=O)NCCC3=CCCCC3)no2)c1,7%,1,-2%,3.2µM*,-5%,-2
COc1ccc(C(CCN2CCCC(C)C2)c2c(OC)cc(OC)c3c(C)cc(=O)oc23)cc1 (stereo not given),-7%,-89*,1%,-12%,-43%,-67
COC(=O)c1[nH]c2ccc(C)cc2c1NC(=O)CN1CCN(c2ccccc2)CC1,-39%,67,-2%,-70%,i,36*
CS(=O)(=O)c1ccc(Nc2nc(C(N)CCc3ccccc3)cs2)cc1 (stereo not given),.,4,.,-21%,-23%,0
Cc1ccc([N+](=O)[O-])c(OCCCN2CCC(Cc3ccccc3)CC2)c1,12%,-95*,.,-76%,-84%,-1
CCOC(=O)c1sc(NS(=O)(=O)c2ccccc2Cl)nc1C,26%,-70*,0%,6%,i,-7
Cc1cc(O)c(C(C)C)cc1N=Cc1ccccc1[N+](=O)[O-],?,-26,.,-59%,-3%,-12
O=C(O)c1ccc(-c2ccc(/C=N/Nc3ccc([N+](=O)[O-])cc3)o2)cc1,-14%[11.4 µM],?,0%,79%,-1%,-6
O=C(Nc1ccccc1)NC1CCN(Cc2ccccc2)CC1,13%,.,0%,-7%,-7%,.
COc1cc(S(=O)(=O)N2CCC(O)(c3cccc(C(F)(F)F)c3)CC2)ccc1-n1cnnn1,0%,-82*,-1%,-30%,-1%[57.5 µM],2
Cc1ccc(S(=O)(=O)c2nc(S(=O)(=O)c3ccccc3)sc2N2CCN(CCO)CC2)cc1,3%,-74*,0%,-70%,-1%,-18
CCOc1cc(N2CCOCC2)c(OCC)cc1NC(=O)[C@H](C)NC(=O)c1ccco1,2%,-2,0%,-28%,-10%,-7
COc1cccc(Cn2c(=O)n(-c3cc(C)cc(C)c3)c(=O)c3oc4ccccc4c32)c1,-24%,.,.,.,-17%,5
Cc1ccccc1C(=O)O/N=C(\N)Cc1cccs1,-2%,-8,-1%,8.9µM*,-4%,1
C[C@@H](CN1C2=NC[C@H](C)N2C[C@H]1Cc1ccc(O)cc1)NC(=O)CCC1CCCCC1,-2%,-66*,0%,10%,-24%,-84
CCOc1ccc(C(=O)C(CCC(CN(C)C)C(=O)c2ccc(OCC)cc2)CN(C)C)cc1 (stereo not given),-13%[11.4 µM],-85*,0%,-104%,?,-13
Cc1ccc(NC(=O)c2oc3ccc(S(=O)(=O)N4CCOCC4)cc3c2C)c(C)c1,-3%,56,0%,-18%,-33%,7
CCNC(=O)c1ccc(CSc2ccc(Cl)cc2)cc1,-44%,-2,0%,29%,i,2

# Compound activity (PubChem)
